Data from PubChem BioAssay (NCI).
Compounds without any hit were thinned out: in the full panel of roughly 83,000, 20% have a hit.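 Plates (96-well) were seeded with cells, treated with compound at one concentration, and incubated for 48 hours before percent growth was determined.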 Unmarked numbers belong to inactive results. Activity calls are given as the source filed them. Rule for the calls: active = growth percent below 10; inactive = the rest.

Columns and labels:
Experiment in all cases: NCI-60 one-dose screen, 48 h (100 = growth as untreated, 0 = no growth, -100 = all killed)
NCI-H23 lung = conditions: 10 µM unless noted
NCI-H226 lung = conditions: 10 µM unless noted
NCI-H322M lung = conditions: 10 µM unless noted
HOP-62 NSCLC = conditions: 10 µM unless noted
NCI-H460 lung = conditions: 10 µM unless noted
HOP-92 NSCLC = conditions: 10 µM unless noted
NCI-H522 lung = conditions: 10 µM unless noted
A549/ATCC NSCLC = conditions: 10 µM unless noted
786-0 renal = conditions: 10 µM unless noted
COLO 205 colon = conditions: 10 µM unless noted
DU-145 prostate = conditions: 10 µM unless noted
MALME-3M melanoma = conditions: 10 µM unless noted
MDA-MB-231 breast = conditions: 10 µM unless noted
RXF 393 renal = conditions: 10 µM unless noted
SF-268 CNS = conditions: 10 µM unless noted
SF-295 CNS = conditions: 10 µM unless noted
SF-539 CNS = conditions: 10 µM unless noted
M14 melanoma = conditions: 10 µM unless noted
K-562 leukemia = conditions: 10 µM unless noted
UACC-257 melanoma = conditions: 10 µM

Row | Compound | growth (NCI-H23 lung) | growth (NCI-H226 lung) | growth (NCI-H322M lung) [%] | growth (HOP-62 NSCLC) | growth (NCI-H460 lung) | growth (HOP-92 NSCLC) [%] | growth (NCI-H522 lung) [%] | growth (A549/ATCC NSCLC) [%] | growth (786-0 renal) | growth (COLO 205 colon) [%] | growth (DU-145 prostate) [%] | growth (MALME-3M melanoma) [%] | growth (MDA-MB-231 breast) [%] | growth (RXF 393 renal) | growth (SF-268 CNS) [%] | growth (SF-295 CNS) | growth (SF-539 CNS) | growth (M14 melanoma) | growth (K-562 leukemia) [%] | growth (UACC-257 melanoma) [%]
1 | O=C1c2c(c3c4ccc(Br)cc4oc3c3[nH]c4ccccc4c23)C(=O)N1CCO | 46.3% | 33.3% | 68.1 | 12.2% | 3.9% (active) | 62.3 | 43.8 | 48.7 | 30.9% | 52.4 | 35 | 65.4 | 65.1 | 57.1% | 49.2 | 20.8% | 17.1% | 29.8% |  | 
2 | COc1cc2c3c(n(CCCN4CCC[C@H]4C(N)=O)c(=O)c2cc1OC)-c1cc2c(cc1C3=O)OCO2 | -3.5% (active) | -15% (active) | 26.1 | -0.224% (active) | 0.252% (active) | 23.9 | 22 | 30.7 | -10.3% (active) | 16.4 | 16.2 | 27.5 | 17.3 | 7.89% (active) | 27.6 | 7.46% (active) | -2.78% (active) | 6.29% (active) |  | 
3 | O=C(NCCNc1cc(-c2cn(-c3ccccc3)nc2-c2cccc(O)c2)ccn1)Nc1ccc(Cl)c(C(F)(F)F)c1 | 41.3% | 81.5% | 68.4 | 85.3% | 58.5% | 44 | 72.5 |  | 64.6% | 92.9 | 94.6 | 83 | 36 | 15.3% | 48.6 | 7.84% (active) | 40.2% | 48.3% | 35.5 | 89.6
4 | Cc1nn(-c2ccc(Br)cc2)c2nc(CCl)[nH]c(=O)c12 | 103% | 102% | 104 | 98.5% | 109% | 101 | 85.5 |  | -88.8% (active) | 103 | 110 | 106 | 94.1 | 119% | 99.4 | 100% | 77% | 101% | 75.6 | 101
5 | COc1cc2cc(Oc3ccc(NC(=O)Nc4cc(C(F)(F)F)cc(C(F)(F)F)c4)cc3)c(C)nc2cc1OCCN(C)C | 104% | 98.6% | 109 | 101% | 107% | 127 | 102 |  | 106% | 115 | 120 | 106 | 104 | 112% | 106 | 103% | 100% | 107% | 106 | 103
6 | NS(=O)(=O)c1ccc(Nc2nc(N/N=C/c3ccc(C(F)(F)F)cc3)nc(Nc3ccccc3)n2)cc1 | 52.8% | 36.7% | 52.6 | 38% | 14.6% | 57.4 | 38 |  | -3.55% (active) | 29.3 | 39.3 | 22.4 | 26.1 | -39.5% (active) | 50.4 | 4.66% (active) | 23.8% |  | 17.5 | 39.6
7 | CC(C)(C)CC(C)(C)n1nnnc1C(Nc1ccccc1)c1cc2cccc3ccc4cccc1c4c32 (centres undefined) | 82.3% | 84% | 91.5 | 86.1% | 81.7% | 49.7 | 72 |  | 88.4% | 96.4 | 96.9 | 87.4 | 75.1 | 79.5% | 82.4 | 86.5% | 95.7% | 90.2% | 72.6 | 95.5
8 | Cc1ccc(/C=C/CC(=O)Nc2ccc(C(=O)Nc3ccc(F)cc3N)cc2)cn1 | 68.6% | 68.6% | 74.4 | 59.1% | 72.1% | 22.6 | 30.4 |  | 75.6% | 49.4 | 54.3 | 41.4 | 69.3 | 74.5% | 60.4 | 69.7% | 55.9% | 56.7% | 34 | 52.4
